Source: the supplement of paper PMC6522484
± gives the standard deviation of the averaged measurements.

Assays:
DLD1 [1] = assay: cell viability (CellTiter-Glo) relative to plate median (fraction of plate median); higher = more viable cells; settings: 5 µM; treatment time 24 h; reporter: 7TFP
Procedure, shortened: (§1)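 Library compounds, at a final 5 µM, stayed on reporter cells for 24 h. The cells were colorectal cancer lines stably transduced with lentiviral TCF/Wnt firefly luciferase reporters, seeded in 384-well plates 24 h before dosing. Firefly luciferase or CellTiterGlo luminescence from parallel plates was normalised to the plate median in webcellHTS2 (additive, no log transformation), and two independent replicates were averaged.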

HCT116 = assay: as above; settings: 5 µM; treatment time 24 h; reporter: TCF4/Wnt
Procedure, shortened: as §1

SW480 [2] = assay: as above; settings: 5 µM; treatment time 24 h; reporter: 7TFP
Procedure, shortened: as §1

DLD1 [3] = assay: TCF/Wnt firefly luciferase reporter signal relative to plate median (fraction of plate median); higher = higher Wnt reporter signal; settings: 5 µM; treatment time 24 h; reporter: 7TFP
Procedure, shortened: as §1

SW480 [4] = assay: as above; settings: 5 µM; treatment time 24 h; reporter: 7TFP
Procedure, shortened: as §1

SMILES	cell viability (DLD1 [1])	cell viability (HCT116)	cell viability (SW480 [2])	TCF/Wnt firefly luciferase reporter signal (DLD1 [3])	TCF/Wnt firefly luciferase reporter signal (SW480 [4])
C#C[C@]1(O)CC[C@H]2[C@@H]3CCC4=Cc5oncc5C[C@]4(C)[C@H]3CC[C@@]21C	1.06 ± 0.021	0.936 ± 0.029	1.01 ± 0.035	1.04	0.817 ± 0.046
COc1c(-c2coc3cc4c(cc3c2=O)CC(O)C(C)(C)O4)ccc2c1C=CC(C)(C)O2 (stereo not given)	0.973 ± 0.081	0.973 ± 0.12	1.02 ± 0.079	0.869 ± 0.0014	0.946 ± 0.077
CC1(C)C(=O)C=C[C@]2(C)[C@H]3CC[C@@]4(C)[C@H](c5ccoc5)OC(=O)[C@H]5O[C@]54[C@]3(C)C(=O)C[C@@H]12	1.02	0.974 ± 0.023	0.97 ± 0.033	0.871 ± 0.093	0.978 ± 0.025
NCCCC(=O)O [gamma-AMINOBUTYRIC ACID]	1.02 ± 0.046	1.02 ± 0.11	1.04 ± 0.05	1.06 ± 0.093	0.89 ± 0.24
O=C(CCCN1CCN(c2ccccn2)CC1)c1ccc(F)cc1	1.03 ± 0.028	0.963 ± 0.12	0.994 ± 0.023	0.985 ± 0.064	1.01 ± 0.028
OCCN(CCO)c1nc(N2CCCCC2)c2nc(N(CCO)CCO)nc(N3CCCCC3)c2n1	0.905 ± 0.0042	0.991 ± 0.013	0.973 ± 0.016	1.13 ± 0.042	1.03 ± 0.028
CC(C)NCC(O)c1ccc(O)c(O)c1 (stereo not given)	0.963 ± 0.11	1.04 ± 0.074	0.999 ± 0.016	1.02 ± 0.08	1.1 ± 0.042
COc1cc(OC)c2c(=O)c(-c3ccccc3)c(C)oc2c1OC	1.07 ± 0.15	1.05 ± 0.078	1.01 ± 0.052	1 ± 0.069	0.9545 ± 0.00071
CC(C)[C@H]1CC[C@H](C(=O)N[C@H](Cc2ccccc2)C(=O)O)CC1	0.905 ± 0.0028	0.972 ± 0.0014	0.973 ± 0.067	1.03 ± 0.014	0.983 ± 0.014
Cc1cc2nc3c(=O)[nH]c(=O)nc-3n(C[C@H](O)[C@H](O)[C@H](O)CO)c2cc1C	0.984 ± 0.052	0.919 ± 0.051	0.974 ± 0.016	1.07 ± 0.035	0.907 ± 0.021
CCCCOc1cc(CC2CNC(=O)N2)ccc1OC (stereo not given)	0.999 ± 0.016	0.921 ± 0.081	0.912 ± 0.011	1.015 ± 0.0071	1.04 ± 0.19
NCCCC[C@H](NC(=O)[C@H](Cc1ccc(O)cc1)NC(=O)[C@@H](N)CCCCN)C(=O)O	1.04 ± 0.064	0.967 ± 0.042	1.06 ± 0.035	1.05 ± 0.095	1.03
CNCC[C@@H](Oc1ccccc1C)c1ccccc1	0.949 ± 0.073	0.941 ± 0.043	0.969 ± 0.021	1.02 ± 0.014	1.08 ± 0.042
N/C(=N\C(=O)c1nc(Cl)c(N)nc1N)NCc1ccccc1	0.986 ± 0.035	0.969 ± 0.17	0.998 ± 0.031	1.07 ± 0.16	1.04 ± 0.066
CC[C@]1(O)C[C@H]2CN(CCc3c([nH]c4ccccc34)[C@@](C(=O)OC)(c3cc4c(cc3OC)N(C=O)[C@H]3[C@@](O)(C(=O)OC)[C@H](OC(C)=O)[C@]5(CC)C=CCN6CC[C@]43[C@@H]65)C2)C1	1.01 ± 0.16	0.53 ± 0.064	1.17 ± 0.035	0.666 ± 0.091	0.713 ± 0.075
O=C(O)c1cc(=O)c2c(Cl)cc(Cl)cc2[nH]1	0.944 ± 0.12	0.968 ± 0.059	0.976 ± 0.091	0.835 ± 0.021	0.911 ± 0.052

SMILES	cell viability (DLD1 [1])	cell viability (HCT116)	cell viability (SW480 [2])	TCF/Wnt firefly luciferase reporter signal (DLD1 [3])	TCF/Wnt firefly luciferase reporter signal (SW480 [4])
COC1=CC(=O)C[C@@H](C)[C@]12Oc1c(Cl)c(OC)cc(OC)c1C2=O	0.937 ± 0.055	1.02 ± 0.057	0.865 ± 0.038	0.929 ± 0.094	0.89 ± 0.17
CCOC(=O)c1ncn2c1CN(C)C(=O)c1cc(F)ccc1-2	0.944 ± 0.045	1.03	0.952 ± 0.025	0.996 ± 0.02	0.993 ± 0.0099
CN1CC(=O)NC1=N	1.02 ± 0.04	0.943 ± 0.021	1.02 ± 0.021	0.979 ± 0.059	0.935 ± 0.13
CC(C)CCCC(C)N (stereo not given)	0.99 ± 0.012	0.929 ± 0.031	0.9345 ± 0.0092	0.875 ± 0.03	0.9465 ± 0.0078
COc1c(O)cc2oc3cc(O)c(CC=C(C)C)c(O)c3c(=O)c2c1CC=C(C)C [alpha-MANGOSTIN]	1.055 ± 0.0071	1.15 ± 0.021	1.01 ± 0.015	1.04 ± 0.24	0.941 ± 0.076
CC[C@H](C)[C@@H]1NC(=O)[C@H](C)NC1=O [Cyclo(alanylisoleucyl)]	1.05 ± 0.12	1.165 ± 0.0071	1.07 ± 0.014	1.05 ± 0.028	0.992 ± 0.15
COC(=O)[C@H]1[C@H]2C[C@H]3c4[nH]c5cc(OC)ccc5c4CCN3C[C@H]2C[C@@H](OC(=O)c2cc(OC)c(OC)c(OC)c2)[C@@H]1OC	0.96 ± 0.057	1 ± 0.11	0.905 ± 0.011	1.18	0.9565 ± 0.0021
NS(=O)(=O)c1cc2c(cc1C(F)(F)F)NC(Cc1ccccc1)NS2(=O)=O (stereo not given)	0.992 ± 0.04	0.969 ± 0.058	0.9875 ± 0.0035	0.836 ± 0.075	0.885 ± 0.064
CC(C)C[C@@H](NC(=O)[C@H](C)NC(=O)CNC(=O)[C@@H](NC=O)C(C)C)C(=O)N[C@@H](C)C(=O)N[C@@H](C(=O)N[C@H](C(=O)N[C@H](C(=O)N[C@@H](Cc1c[nH]c2ccccc12)C(=O)N[C@H](CC(C)C)C(=O)N[C@@H](Cc1c[nH]c2ccccc12)C(=O)N[C@H](CC(C)C)C(=O)N[C@@H](Cc1c[nH]c2ccccc12)C(=O)N[C@H](CC(C)C)C(=O)N[C@@H](Cc1c[nH]c2ccccc12)C(=O)NCCO)C(C)C)C(C)C)C(C)C	0.939 ± 0.13	0.903 ± 0.061	0.613 ± 0.072	0.885 ± 0.043	0.488 ± 0.077
C[C@@H]1CC[C@@]2(OC1)O[C@H]1C[C@H]3[C@@H]4CC[C@H]5C[C@@H](O)CC[C@]5(C)[C@H]4CC[C@]3(C)[C@H]1[C@@H]2C	0.953 ± 0.0057	0.875 ± 0.037	1.01	1.06 ± 0.028	0.931 ± 0.037
CC1=C(/C=C/C(C)=C/C=C/C(C)=C/C=C/C=C(C)/C=C/C=C(C)/C=C/C2=C(C)C(=O)[C@@H](O)CC2(C)C)C(C)(C)C[C@H](O)C1=O	1.05 ± 0.057	1.07 ± 0.042	1 ± 0.027	1.06 ± 0.11	0.824 ± 0.099
COc1cc(OC)cc(OC)c1	1.03 ± 0.028	1.02 ± 0.028	1.015 ± 0.0071	1.13 ± 0.028	1.1 ± 0.11
Cc1ncc(CO)c(CO)c1O	1.02 ± 0.033	1.09 ± 0.17	1.02 ± 0.014	0.951 ± 0.11	0.9705 ± 0.0092
Oc1c(Cl)cc(Cl)c(Cl)c1Cc1c(O)c(Cl)cc(Cl)c1Cl	0.934 ± 0.021	1.03 ± 0.1	1.02 ± 0.028	1.34 ± 0.18	1.15 ± 0.021
CCCCC[C@@H](O)[C@H]1C(=O)O[C@H](C)[C@@H](O)/C=C/C=C/C=C/C=C/C=C(\C)[C@@H](O)C[C@H](O)C[C@H](O)C[C@H](O)C[C@H](O)C[C@H](O)C[C@@H]1O	1.02	1.05 ± 0.05	0.989 ± 0.03	1.01 ± 0.022	1.09 ± 0.078
